# Test results: the supplement of paper PMC10037445
# In all, about 2,900 compounds were measured (“IRF Lucia reporter activity, fold change vs agonist alone”: median about 0.9, highest 2% from about 2.8 on). This excerpt belongs to a sample that is enriched for the highest values.
# What was measured:
# RAW-Dual [1] = assay: IRF Lucia reporter activity, fold change vs agonist alone; higher = enhanced IRF activity; details: library stock concentration (final ~1000-fold dilution): 10 mM, agonist: MPLA (TLR4) […]
# Summary of the method: (§1)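 RAW-Dual macrophages were seeded in DMEM at 50,000 cells/well in 384-well plates, given 50 nL of library stock by pin tool, and given a PRR agonist 1 h later. Plates were held at 37 °C, 5% CO2 for 20 hours, after which supernatant was read for IRF by QuantiLuc luminescence and for NF-κB by QuantiBlue absorbance at 620 nm. Reporter activity is expressed as fold change over wells that received agonist alone. A well was called cytotoxic when IncuCyte confluency fell below 70% of agonist controls in both mask sets.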
# RAW-Dual [2] = assay: IRF Lucia reporter activity, fold change vs agonist alone; cytotoxicity flag (confluency mask): not cytotoxic; higher = enhanced IRF activity; details: library stock concentration (final ~1000-fold dilution): 10 mM
# Summary of the method: as §1
# RAW-Dual [3] = assay: IRF Lucia reporter activity, fold change vs agonist alone; cytotoxicity flag (confluency mask): cytotoxic (confluency <70% of control); higher = enhanced IRF activity; details: library stock concentration (final ~1000-fold dilution): 10 mM
# Summary of the method: as §1
# [4] = cytotoxicity flag (confluency mask): not cytotoxic
# [5] = agonist: 3'3'-cGAMP (STING) 10 ug/mL
compound,measurement,setting,value
CCC(C)C(NC(=O)C(C(C)CC)N(C)C(C)=O)C(=O)NC(=O)C(NC(CC(C)C)C(=O)C1(C)CO1)C(C)O (stereo not drawn),IRF Lucia reporter activity,RAW-Dual [1]; [4],2.09
same,IRF Lucia reporter activity,RAW-Dual [2]; [5],1.55
same,IRF Lucia reporter activity,RAW-Dual [2]; agonist: LPS (TLR4) 0.1 ug/mL,4.46
COc1cc2c(cc1OC)C(Cc1ccc(O)c(Oc3cc4c(cc3OC)CCN(C)C4Cc3ccc(O)cc3)c1)N(C)CC2.[O-][Cl+3]([O-])([O-])O (stereo not drawn),IRF Lucia reporter activity,RAW-Dual [2]; [5],0.0548
same,IRF Lucia reporter activity,RAW-Dual [2]; agonist: LPS (TLR4) 0.1 ug/mL,0.74
Cc1sc2c(c1C)C(c1ccc(Cl)cc1)=NC(CC(=O)OC(C)(C)C)c1nnc(C)n1-2 (stereo not drawn),IRF Lucia reporter activity,RAW-Dual [1]; cytotoxicity flag (confluency mask): cytotoxic (confluency <70% of control),0.122
same,IRF Lucia reporter activity,RAW-Dual [3]; [5],0.193
same,IRF Lucia reporter activity,RAW-Dual [3]; agonist: LPS (TLR4) 0.1 ug/mL,0.185
CC(C)c1ccc2c(c1O)CCC1C3=C(CCC21C)C(=O)OC3 (stereo not drawn),IRF Lucia reporter activity,RAW-Dual [2]; [5],0.917
same,IRF Lucia reporter activity,RAW-Dual [2]; agonist: LPS (TLR4) 0.1 ug/mL,1.25
CCC12C=CCN3CCC4(c5ccc(OC)cc5N(C)C4C(O)(C(=O)OC)C1OC(C)=O)C32 (stereo not drawn),IRF Lucia reporter activity,RAW-Dual [1]; [4],1.06
same,IRF Lucia reporter activity,RAW-Dual [2]; [5],0.891
same,IRF Lucia reporter activity,RAW-Dual [2]; agonist: LPS (TLR4) 0.1 ug/mL,1.25
